Assay [1] is described as follows: APR_HepG2_P-H2AX_72hr: Apredica 72-hour HepG2 Assay for H2AX Phosphorylation (AID 2282916).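 Also: phospho-histone H2A.x immunostain intensity per cell marking DNA damage.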 Conditions: imaging, actives raise or lower the signal. Summed up:
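Following 72 hr treatment with 0.39–200 uM compound, HepG2 cells were formaldehyde-fixed, permeabilized and stained for phospho-H2A.x; signal was measured by high-content imaging and fitted bidirectionally against DMSO controls.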

Assay [2] is described as follows: APR_HepG2_MitoMembPot_72hr: Apredica 72-hour HepG2 Assay for Mitochondrial Membrane Potential (AID 2282917). The following applies: imaging, actives raise or lower the signal. Summed up: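 HepG2 cells dosed 72 hr with compound at 0.39–200 uM in duplicate, 0.5% v/v DMSO final. Mitochondria stained with 250 nM MitoTracker Red CMXRos for 30 min before formaldehyde fixation, imaged by high-content fluorescence; bidirectional fit versus DMSO.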

Assay [3] in a line: APR_HepG2_MitoticArrest_72hr: Apredica 72-hour HepG2 Assay for Mitotic Arrest (AID 2282918). Conditions: high-content imaging, actives raise or lower the signal. In short, it runs like this: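 HepG2, 72 hr exposure, 0.39–200 uM in duplicate, 0.5% v/v DMSO final. Formaldehyde-fixed, Triton-permeabilized, anti-phospho-histone H3/FITC plus Hoechst. ArrayScan imaging at 20x; curves fit bidirectionally against DMSO baseline.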

Assay [4] can be described thus: APR_HepG2_MicrotubuleCSK_72hr: Apredica 72-hour HepG2 Assay for Microtubule CSK Stabilty (AID 2282919). The following applies: HepG2 microtubule cytoskeleton, high-content imaging, actives raise or lower the signal. In short, it runs like this: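 HepG2 cells were exposed 72 hr to compound at 0.39–200 uM in duplicate (0.5% DMSO final), then fixed and permeabilized. Alpha-tubulin immunofluorescence was imaged by high-content microscopy, with bidirectional fitting against DMSO and taxol as positive control.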

Assay [5] is described as follows: APR_HepG2_P-H2AX_24hr: Apredica 24-hour HepG2 Assay for H2AX Phosphorylation (AID 2282920). The following applies: high-content imaging, actives raise or lower the signal. Summed up: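 HCS fluorescence imaging of phospho-H2A.x immunostain (with Hoechst 33342 nuclear counterstain) in HepG2 after 24 hr compound exposure; 10 concentrations, 0.39–200 uM, duplicate wells, 0.5% v/v DMSO. Gain or loss of signal fitted relative to DMSO baseline.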

Assay [6] can be described thus: APR_HepG2_StressKinase_72hr: Apredica 72-hour HepG2 Assay for Stress Kinase (AID 2282921). Conditions: HepG2 stress kinase (phospho-c-Jun) imaging, actives raise or lower the signal. Summed up: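 Fluorescence intensity of Cy3-tagged anti-phospho-c-Jun antibody, quantified per cell from Hoechst-defined nuclei across six images per well, served as the read-out following 72 h exposure (0.39–200 uM, 0.5% v/v DMSO).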

The nature of assay [7]: APR_HepG2_p53Act_72hr: Apredica 72-hour HepG2 Assay for p53 Activation (AID 2282923).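 Also: average cellular p53 protein immunofluorescence intensity in HepG2 cells.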 The following applies: high-content imaging, actives raise or lower the signal. Summed up: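 HepG2 monolayers receive test compounds in duplicate at ten concentrations (0.39 through 200 uM) for 72 hr. They are then formaldehyde-fixed, antibody-labelled for p53, Hoechst-stained and imaged, with activity fitted bidirectionally versus DMSO.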

Assay [8] can be described thus: APR_HepG2_MitoMass_72hr: Apredica 72-hour HepG2 Assay for Mitochondrial Mass (AID 2282924).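 Also: MitoTracker Red CMXRos stain intensity per cell imaged as mitochondrial mass.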 Conditions: high-content imaging, actives raise or lower the signal. In short, it runs like this:
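HepG2 cells dosed 72 hr at 0.39–200 uM (0.5% DMSO), in duplicate. MitoTracker Red CMXRos 250 nM loaded 30 min before formaldehyde fixation; high-content fluorescence imaging, bidirectional fit versus DMSO.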

Assay [9] can be described thus: APR_HepG2_NuclearSize_72hr: Apredica 72-hour HepG2 Assay for Nuclear Size (AID 2282925). Conditions: high-content imaging, actives raise or lower the signal. Summed up:
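HepG2 cells dosed 72 h at 0.39–200 uM (10 concentrations, duplicate) in 0.5% v/v DMSO final. Fixed, Hoechst 33342-stained nuclei imaged; nuclear diameter measured by automated image analysis. Bidirectional fit versus DMSO.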

The source made the active and inactive calls. The calls were made as follows: active = hit-call score of the fitted dose curve at least 0.9, where 1 is the maximum; inactive = score below 0.9.

For `CCOCCOC(C)=O`, the result in assay [1], in assay [2], in assay [3], in assay [4], in assay [5] and in assay [6] was inactive. Also, the outcome in assay [7], in assay [8] and in assay [9] was inactive.

Consider `Cc1ccc(O)c(C)c1`, for which the outcome in [1], in [2], in assay [3], in [4], in [5] and in assay [6] was inactive. Moreover, the call in assay [7], in assay [8] and in assay [9] was inactive.

For `CC(C)(O)C(=O)Nc1ccc([N+](=O)[O-])c(C(F)(F)F)c1`, the compound was classed as inactive in assay [1], in assay [3], in assay [4], in assay [5], in assay [6] and in [7]. For the same compound, the AC50 is 0.889 µM (active) in assay [2], 0.652 µM (active) in assay [8] and 0.522 µM (active) in assay [9].

Turning to `Cc1ccccc1[N+](=O)[O-]`, the compound was classed as inactive in assay [1], in assay [2], in assay [3], in assay [4], in assay [5] and in assay [6]. The outcome in assay [7], in assay [8] and in assay [9] was inactive.

Consider `CC1=C2C[C@H]3[C@@H](CC=C4C[C@@H](O)CC[C@@]43C)[C@@H]2CC[C@]12O[C@@H]1C[C@H](C)CN[C@H]1[C@H]2C`, for which the AC50 in assay [1] was 50 µM (active); in assay [3], 16.5 µM (active); in assay [5] it was 33.4 µM (active); in assay [8], 41.2 µM (active). The call in assay [2], in assay [4], in [6], in [7] and in assay [9] was inactive.

Regarding `ClC1=C(Cl)[C@]2(Cl)[C@@H]3[C@H]4C[C@H]([C@@H]5O[C@H]45)[C@@H]3[C@@]1(Cl)C2(Cl)Cl`, the compound was classed as inactive in assay [1], in assay [2], in assay [3], in assay [4], in assay [5] and in [6]. The compound was classed as inactive in [7], in [8] and in assay [9].

In the case of `C=CC(=O)NCNC(=O)C=C`, the compound was called inactive in assay [1], in assay [2], in [3], in assay [4], in assay [5] and in assay [6]. In addition, the outcome in [7], in assay [8] and in assay [9] was inactive.

Turning to `CCSC(=O)N(CC)C1CCCCC1`, the compound was called inactive in assay [1], in assay [2], in [3], in assay [4], in [5] and in assay [6]. Further, the outcome in [8] and in [9] was inactive.

As to `Clc1ccc(C(c2ccccc2Cl)C(Cl)(Cl)Cl)cc1` (stereo not drawn), the outcome in [1], in [4], in assay [6], in assay [7], in assay [8] and in assay [9] was inactive. Besides, the figures for the AC50 in [2], in assay [3] and in assay [5] were 56.3 µM (active), 50.9 µM (active) and 82.8 µM (active), respectively.

With `C=CC(N)=O`, the result in assay [1], in assay [2], in assay [3], in assay [4], in assay [5] and in [6] was inactive. The compound was called inactive in [7], in assay [8] and in assay [9].

For `Cc1ccccc1O`, the compound was classed as inactive in assay [1], in assay [2], in [3], in [4], in assay [5] and in assay [6]. The result in [7], in [8] and in assay [9] was inactive.

With `C[C@]12CCC(=O)C=C1CC[C@@H]1[C@@H]2CC[C@@]2(C)[C@H]1CC[C@]2(C)O`, the compound was classed as inactive in assay [1], in assay [2], in [3], in assay [4], in assay [5] and in assay [6]. Moreover, the call in assay [7], in assay [8] and in assay [9] was inactive.

Consider `CCCCCCOC(=O)c1ccccc1C(=O)OCCCCCC`, for which the outcome in assay [1], in assay [2], in [3], in [5], in assay [6] and in [7] was inactive. In addition, the compound was classed as inactive in assay [8] and in assay [9]. The AC50 in assay [4] was 102 µM (active).

On to `O=C(O)C(F)(F)C(F)(F)C(F)(F)C(F)(F)C(F)(F)C(F)(F)C(F)(F)C(F)(F)C(F)(F)F`, for which the AC50 in assay [1] was 108 µM (active); in assay [3], 98.1 µM (active); in [5], 113 µM (active); in [6], 113 µM (active); in [7], 113 µM (active); in assay [8] it was 111 µM (active). The AC50 in assay [9] was 122 µM (active). In addition, the result in assay [2] and in assay [4] was inactive.

Regarding `CN(C)CCO`, the compound was called inactive in assay [1], in assay [2], in [3], in assay [4], in assay [5] and in assay [6]. In addition, the result in assay [7], in [8] and in assay [9] was inactive.

For `Oc1c(Cl)c(Cl)c(Cl)c(Cl)c1Cl`, the result in assay [1], in assay [2], in assay [3], in assay [4], in assay [5] and in assay [6] was inactive. The outcome in assay [7], in [8] and in assay [9] was inactive.

The term AC50 denotes the concentration at which the activity in the assay is half-maximal.

The values above are taken from PubChem BioAssay (EPA / NIEHS).
